From PubChem BioAssay (Tox21) come the findings set out here.

A number with no mark means an inactive call. Calls come from the whole dose curve; as a rule, active = well fitted activation curve with a large enough effect in the repeat runs; inconclusive = weak or mixed curves; inactive = flat fitted curve, though single readings scatter.
% is set by controls: 0 for no effect and ±100 for the full control effect.

Sequence of KiSS-1 receptor (Homo sapiens) (Q969F8 whole entry, looked up): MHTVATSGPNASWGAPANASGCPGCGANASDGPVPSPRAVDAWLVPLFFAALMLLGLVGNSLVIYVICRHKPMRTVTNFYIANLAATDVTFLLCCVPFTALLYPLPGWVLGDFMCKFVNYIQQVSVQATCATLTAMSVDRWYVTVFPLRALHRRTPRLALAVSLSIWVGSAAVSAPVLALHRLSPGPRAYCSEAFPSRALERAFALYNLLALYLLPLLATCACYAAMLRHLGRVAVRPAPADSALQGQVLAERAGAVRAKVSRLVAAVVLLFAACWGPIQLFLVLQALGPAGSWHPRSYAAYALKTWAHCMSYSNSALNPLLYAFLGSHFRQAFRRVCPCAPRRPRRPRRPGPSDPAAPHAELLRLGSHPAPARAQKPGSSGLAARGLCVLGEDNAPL

This test concerns the target KiSS-1 receptor (Homo sapiens) (UniProt Q969F8). As to the kind of experiment: Human kisspeptin (KISS1R) small molecule agonists, calcium flux assay in KISS1R-HEK293 cells (AID 1920064). To be noted: KISS1R-HEK293, calcium flux fluorescence, agonist; series mostly up to 76.8 µM; activation: at the top concentration. A digest of the protocol: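 Intracellular calcium mobilization in KISS1R-HEK293 cells was recorded by fluorescence (Ex/Em 480/540) for 3 min following compound addition to cells pre-loaded 1 h with calcium dye.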
On to `N#Cc1sc2c(=O)c3ccccc3c(=O)c=2sc1C#N`, for which the “activation” value was 26.3%.
On to `C=CC(=O)OCC`, for which the “activation” value is 0.237%.
With `Cc1c(Cl)c(=O)oc2cc(OP(=O)(OCCCl)OCCCl)ccc12` the figure was 1.38% [at 35.3 µM].
`O=C(CBr)Nc1ccc(Cl)cc1C(=O)c1ccccc1F`: the “activation” value is -1.74% [at 35.3 µM].
With `CC1=NNC(=O)N(/N=C/c2cccnc2)C1`, the “activation” value is -1.72%.
With `[O-][Cl+3]([O-])([O-])O`, the “activation” value is -0.37%.
With `CCn1cc[n+](C)c1` (tested in a mixture with another compound), the “activation” value was 0.0957%.
With `CCOC(=O)C(Cl)Cc1cc(-n2nc(C)n(C(F)F)c2=O)c(F)cc1Cl` (stereo not drawn) the figure was 1.49%; with `COc1ccc(C(=O)c2c(C)n(CCN3CCOCC3)c3ccccc23)cc1`, -0.444% [at 35.3 µM]; with `CSC(C)(C)/C=N/O`, 5.92%.
With `C=CCC1(C(C)CC)C(=O)NC(=O)NC1=O` (stereo not drawn) the figure was 0.809% [at 35.3 µM]; with `CCOP(=O)(SC(C)CC)N1CCSC1=O` (stereo not drawn), -1.42%; with `CCOP(=S)(OCC)Oc1cc(-c2ccccc2)on1`, 0.187%.
With `CCNP(=S)(OC)O/C(C)=C/C(=O)OC(C)C` (stereo not drawn) the figure was 0.68%; with `COP(=O)(OC)O/C(C)=C/C(=O)N(C)C`, -0.198%.
For `CCOC(=O)CCN(SN(C)C(=O)Oc1cccc2c1OC(C)(C)C2)C(C)C`, the “activation” value is 3.22%.
With `CN1C2CCC(C)(C)C1CC(OC(=O)C(O)(c1cccs1)c1cccs1)C2` (stereo not drawn) the figure was 9.73% [at 35.3 µM].
For the compound `O=C1OC(=O)C2C1C1(Cl)C(Cl)=C(Cl)C2(Cl)C1(Cl)Cl` (stereo not drawn), the “activation” value was 0.173%.
With `C[C@H](CN1CCOCC1)C(C(=O)N1CCCC1)(c1ccccc1)c1ccccc1` the figure was 1.53%.
Take `NNCc1ccccc1`: the “activation” value was 1.21%.
Regarding `ClC(Br)Br`, the “activation” value was 5.72%.
Regarding `C#CC(C)(C)O`, the “activation” value is 0.801%.
With `CCN1CCC2(CC1)COc1cc3c(cc12)N(C(=O)c1ccc(-c2ccc(-c4nnc(C)o4)cc2C)cc1)CC3` the figure was -2.61%.
